# Screening data deposited in PubChem by National Center for Advancing Translational Sciences (NCATS).
# Shown are actives, neighbours in structure and some others; about 12% of the full set was active somewhere.
# AmpC inh detg = qHTS Inhibitors of AmpC Beta-Lactamase (assay with detergent) | P00811 | AmpC hydrolysis of nitrocefin, absorbance 480 nm, 0.01% Triton | Potency, µM (highest dose often 114 µM), for the others: top-dose activity change, negative = inhibition, usual class: inhibitors | 0.041% of 370,000 active;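 note: 0% = no-compound wells and -100% = no-enzyme wells; nearly all actives have a fitted effect of over 25% in size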
# Target sequence (P00811 whole entry, looked up): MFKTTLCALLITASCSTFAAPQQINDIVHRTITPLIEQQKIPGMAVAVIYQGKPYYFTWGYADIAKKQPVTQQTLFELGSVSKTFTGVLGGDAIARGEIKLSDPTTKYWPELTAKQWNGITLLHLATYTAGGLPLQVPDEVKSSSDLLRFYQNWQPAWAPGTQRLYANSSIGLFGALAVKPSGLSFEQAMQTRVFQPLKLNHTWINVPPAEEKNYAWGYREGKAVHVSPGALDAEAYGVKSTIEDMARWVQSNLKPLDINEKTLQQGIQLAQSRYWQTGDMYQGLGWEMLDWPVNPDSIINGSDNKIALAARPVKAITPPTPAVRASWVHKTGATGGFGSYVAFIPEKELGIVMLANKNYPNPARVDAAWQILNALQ
#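 20 mM phosphate pH 7.0 + 0.01% (detergent screen) or 0.0001% Triton X-100; 5.3 nM AmpC reagent; cpd preinc 15 min RT; nitrocefin (800 uM stock) to start; A480 q20 s × 4 min; Activity was normalised to no-enzyme and no-compound control wells.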
# Sm TGR inh = qHTS Assay for the Inhibitors of Schistosoma Mansoni Peroxiredoxins; Schistosoma mansoni thioredoxin glutathione reductase (TGR), Q962Y6; purified TGR, DTNB reduction, TNB absorbance 405 nm; Potency, µM (top dose mostly 114 µM), for inactives: at the highest dose activity change, negative = inhibition, most hits filed as inhibitors; 3% of 360,000 active; AID 485364, 2010; note: % is set by controls: 0 for no effect and ±100 for the full control effect; nearly all actives have a fitted effect of over 60% in size
#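 First, TGR (20 nM dispensed) and NADPH were mixed with compound. Second, a 15 min room-temperature incubation followed. Third, further NADPH and then DTNB were added to start the reaction. Finally, TNB absorbance was monitored kinetically.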
# AmpC no deterg = qHTS Inhibitors of AmpC Beta-Lactamase (assay without detergent); P00811; 0.52% of 330,000 active; AmpC nitrocefin hydrolysis, absorbance 480 nm, 0.0001% Triton; Potency, µM (top dose mostly 57.1 µM), for inactives: at the top dose activity change, negative = inhibition, most hits filed as inhibitors;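 note: plate controls were no compound for no effect and no enzyme for full effect; nearly all actives have a fitted effect of over 20% in size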
#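 AmpC (5.3 nM in the dispensed reagent) in 20 mM phosphate pH 7.0 with 0.01% (detergent screen) or 0.0001% Triton X-100 was preincubated with compounds for 15 min at room temperature. Nitrocefin was then added from an 800 uM solution, and hydrolysis was followed at 480 nm.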
# Pf growth 48h = Primary qHTS for delayed death inhibitors of the malarial parasite plastid, 48 hour incubation; AID 504832, 2011; 5.9% of 310,000 active; Potency, µM (series often up to 28.7 µM), without a hit: top-dose activity change, negative = inhibition, hits mostly inhibitors; P. falciparum luciferase growth in erythrocytes, 48 h; note: % is set by controls: 0 for no effect and ±100 for the full control effect
#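 Firefly luciferase activity from engineered P. falciparum reports growth; inhibitors lower the luminescent signal. Cultures contained 2% hematocrit erythrocytes at 0.1% final parasitemia.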
# Pf growth 96h = Primary qHTS for delayed death inhibitors of the malarial parasite plastid, 96 hour incubation | 6.9% of 320,000 active | Potency, µM (doses to about 28.7 µM), for the others: at the top dose activity change, negative = inhibition, most hits filed as inhibitors | P. falciparum luciferase reporter growth, 96 h | AID 504834, 2011; note: % is set by controls: 0 for no effect and ±100 for the full control effect
#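 P. falciparum expressing integrated firefly luciferase grown in erythrocytes (2% hematocrit, 0.05% parasitemia final) with compounds for 96 hours at 37 C, 5% CO2. Growth inhibition read as loss of luminescence after adding luciferase detection reagent.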
# SARS PLP yeast = qHTS of Yeast-based Assay for SARS-CoV PLP | S. cerevisiae expressing SARS-CoV PLpro, growth rescue | Potency, µM (top dose mostly 32.9 µM), for the others: at the top dose activity, positive = growth rescue, usual class: activators | 0.19% of 330,000 active; calls by dose curve; note: 0% is about no effect; nearly all actives have a fitted effect of over 55% in size
# * = called active by the depositor; ? = inconclusive; · = no result shown; [ ] = dose if it differs, or a comment. Unless noted, calls come from the whole dose curve; as a rule, active = well fitted curve in the direction sought with a large enough effect; inconclusive = small, poorly fitted or top-dose-only effect, or another doubt; inactive = no such curve, though single readings can be large; an effect the other way counts as inactive or inconclusive. Potency is the fitted concentration of half-maximal effect.
SMILES,AmpC inh detg,Sm TGR inh,AmpC no deterg,Pf growth 48h,Pf growth 96h,SARS PLP yeast
CC(C)Oc1ccc(C(=O)Nc2ccc3c(c2)CCCN3C(=O)c2cccs2)cc1,-1.9%,2.2%,·,·,·,·
COC(=O)C1C(=O)c2c([nH]c(C(=O)OC3CCCCCC3)c2C)CC1C (stereo not given),?,2.1%,-17.9%,-36.5%,8.28µM*,4.6%
N#CC(C#N)=NNc1ccc([N+](=O)[O-])cc1,3.5%,25.1µM*,-15.6%,?,?,-14.2%
CC(C)COP(=O)(c1ccc(N(C)C)cc1)C(O)c1ccc(Br)cc1 (stereo not given),-2.6%,-1.6%,125.5%,?,10.4µM*,0.9%
CC[N+](CC)(CC)CCCOC(=O)C(O)(c1ccccc1)C1CCCCC1 (stereo not given),0.6%,3.1%,0.9%,2.94µM*,·,-3.0%
COc1ccc(C(=O)/C(C#N)=N/Nc2ccccc2[N+](=O)[O-])cc1,0.2%,3.9%,-29.3%,26.3%,7.7%,18.5%
COc1ccccc1N1CCN(C(=O)C2CCN(S(=O)(=O)c3cn(C)cn3)CC2)CC1,11.3%,-0.2%,·,·,·,·
Cc1ccc(S(=O)(=O)N2CCCC2c2cccnc2)cc1 (stereo not given),3.1%,5.6%,-9.1%,?,2.5%,0.8%
O=C(CN1C(=O)COc2ccc(S(=O)(=O)N3CCOCC3)cc21)Nc1cccc(Cl)c1,-1.4%,-6.5%,-42.4%,-4.5%,5.6%,-3.4%
COc1ccc(C(O)P(=O)(OCCC(C)C)c2ccc(N(C)C)cc2)cc1OC (stereo not given),5.0%,9.5%,97.5%,-13.8%,?,0.9%
Cc1ccc(-c2n[nH]c3c2C(c2ccc(C(C)(C)C)cc2)NC3=O)cc1 (stereo not given),1.8%,-12.1%,·,·,·,·
CC(=O)c1ccc(NC(=O)C2CCCN(S(=O)(=O)c3cccc4nonc34)C2)cc1 (stereo not given),-5.7%,-11.2%,-19.6%,0.0%,-22.2%,-6.1%
CCC(=O)c1cc2c(cc1NC(=O)C(C)C)OCCO2,?,-15.3%,-33.4%,-2.4%,2.33µM*,5.7%
C=CC1CN2CCC1CC2C(OC(=O)OCC)c1ccnc2ccc(OC)cc12 (stereo not given),·,·,·,1.69µM*,0.757µM*,·
c1ccc(N2CCN(c3ccccc3)C2c2cccnc2)cc1,2.4%,5.6%,-19.0%,3.7µM*,481.7%,-3.3%
Cc1ccc2c(C(=O)CN3CCCC(C)C3)c(C)[nH]c2c1 (stereo not given),?,35.5µM*,-19.8%,-8.8%,0.6%,0.9%
CN(C)c1ncc([N+](=O)[O-])cc1C(F)(F)F,7.0%,?,-6.6%,0.738µM*,38.3%,-0.4%
Cn1ncnc1SCc1cn2cccnc2n1,1.6%,8.7%,-11.3%,10.7%,10.6%,2.1%
Cc1ccc(CN2CCN(Cc3ccon3)CC2CCO)cc1 (stereo not given),4.4%,1.6%,-8.4%,-2.3%,10.4µM*,0.7%
O=c1c(Cl)c(Cl)cnn1Cc1ccc(F)cc1,-1.4%,20µM*,4.0%,-18.7%,?,-4.5%
CCOc1ccc(-c2nnc(SCC(=O)NCc3ccc(C)cc3)nc2-c2ccc(OCC)cc2)cc1,17.6%,13.2%,·,·,·,·
CCOc1ccc2c(c1)-c1c(ssc1=S)C(C)(C)N2C(=O)CSC1=NCCS1,-5.9%,-7.2%,-31.1%,?,1.65µM*,5.5%
Clc1cccc(N2CCN(Cc3ccc(Br)o3)CC2)c1,?,2.3%,-1.0%,30.2%,18.7%,-8.7%
ClC(Cl)(Cl)c1nc(N/N=C/c2ccncc2)c2ccccc2n1,-11.3%,4.6%,-1.7%[11.4 µM],2.33µM*,?,1.1%
Cc1ccc2c(c1)-c1c(ssc1=S)C(C)(C)N2C(=O)CSC1=NCCS1,-11.2%,-3.5%,-23.1%,?,?,8.0%
SMILES,AmpC inh detg,Sm TGR inh,AmpC no deterg,Pf growth 48h,Pf growth 96h,SARS PLP yeast
COC(=O)c1ccc(Cl)cc1NC(=O)N(C)CCc1c(C)nn(C)c1C,-1.9%,-9.4%,·,·,·,·
COc1cccc(N2C(=O)[C@H]3C(C(=O)c4cnccn4)=NN[C@H]3C2=O)c1,-11.7%,44.7µM*,-26.6%,3.4%,33.3%,-1.7%
COC(=O)CN(Cc1ccco1)S(=O)(=O)c1ccccc1,3.3%,22.4µM*,-8.7%,?,·,2.6%
COC(=O)C1C(=O)c2c([nH]c(C(=O)OCC3CCCO3)c2C)CC1C (stereo not given),?,-2.0%,10µM*,90.1%,?,0.0%
COc1ccc(NC(=O)Cn2c(SCc3ccc(C)cc3)nc3cccnc32)c(OC)c1,3.4%,-8.7%,·,·,·,·
C=CC1CN2CCC1CC2[C@@H](OC(=O)c1ccc(OC)cc1)c1ccnc2ccccc12 (stereo not given in full),-4.1%,0.4%,177.6%,2.94µM*,12.0%,5.5%
Nc1ncc([N+](=O)[O-])cc1Br,3.2%,-31.4%,-18.8%,37.0%,64.0%,0.4%
COc1c(Cl)cnn(-c2ccccc2)c1=O,-11.8%,-7.6%,-15.5%,-4.8%,0.0%,2.2%
COC(=O)CN(c1ccccc1)S(=O)(=O)c1ccccc1,-9.4%,6.7%,-8.3%,·,21.5%,-0.6%
OC(CC#CCN1CCCCCC1)(c1ccccc1)C1CCCC1 (stereo not given),3.1%,?,27.0%,?,2.94µM*,2.0%
Fc1ccccc1N1CCN(c2nc(-c3cccs3)nc3ccccc23)CC1,-5.6%,1.1%,-13.3%,?,?,-5.2%
Cc1ccc2c(C(=O)CN3CCOCC3)c(C)[nH]c2c1,-2.2%,?,-13.3%,-4.1%,21.8%,11.3%
CCN(C(=O)c1nn(-c2ccc(OC)c(Cl)c2)c(=O)c2c1c1ccccc1n2C)c1cccc(C(F)(F)F)c1,-4.9%,-6.8%,·,·,·,·
Cc1cc(C)c(S(=O)(=O)NCC(c2ccco2)S(=O)(=O)c2ccccc2)c(C)c1 (stereo not given),10.5%,17.8µM*,·,·,·,·
Cc1ccc(N2CCN(c3ccc(C)cc3)C2c2cccnc2)cc1,0.5%,-6.2%,6.1%,·,1.31µM*,-6.6%
Cc1ccc2oc(=O)c3cnn(CC(=O)N4CCN(c5ccccc5F)CC4)c3c2c1,6.5%,0.7%,·,·,·,·
